Laboratory results as given in PubChem BioAssay (NCI).
Compounds without any hit were thinned out: in the full panel of roughly 83,000, 20% have a hit.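 Cell lines were cultured in 96-well plates, exposed to a single compound concentration, and assessed for percent growth 48 hours later.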 Unmarked numbers belong to inactive results. The source made the active and inactive calls. How the source made its calls: active means growth percent below 10; inactive means the rest.

Tests used:
Experiment in all cases: NCI-60 one-dose screen, 48 h (100 = growth as untreated, 0 = no growth, -100 = all killed)
Details in all cases: 10 µM unless noted
[1] = system: NCI-H23 lung
[2] = system: NCI-H226 lung
[3] = system: NCI-H322M lung
[4] = system: HOP-62 NSCLC
[5] = system: NCI-H460 lung
[6] = system: HOP-92 NSCLC
[7] = system: NCI-H522 lung
[8] = system: A549/ATCC NSCLC
[9] = system: 786-0 renal
[10] = system: COLO 205 colon
[11] = system: DU-145 prostate
[12] = system: K-562 leukemia
[13] = system: MALME-3M melanoma
[14] = system: MDA-MB-231 breast
[15] = system: RXF 393 renal
[16] = system: SF-268 CNS
[17] = system: SF-295 CNS
[18] = system: SF-539 CNS
[19] = system: UACC-257 melanoma
[20] = system: M14 melanoma

Compound | growth [1] | growth [2] | growth [3] | growth [4] | growth [5] | growth [6] | growth [7] | growth [8] | growth [9] | growth [10] | growth [11] | growth [12] | growth [13] | growth [14] | growth [15] | growth [16] | growth [17] | growth [18] | growth [19] | growth [20]
Cc1ccc(C)c(CCO)c1 | 117% | 91.8% | 108% | 92.4% | 105% | 68.3% | 97.8% | 92.6% | 97.2% | 105% | 93% | 116% | 106% | 92.6% | 103% | 96.1% | 102% | 97.2% | 94.8% | 108%
CCC12OC(COc3ccccc3)CN1CCN2c1ccccc1 (stereo not given) | 98.2% [100 µM] | 93.8% [100 µM] | 93.3% [100 µM] | 98.9% [100 µM] | 106% [100 µM] | 96.9% [100 µM] | 87.6% [100 µM] | 94.1% [100 µM] | 96.6% [100 µM] | 118% [100 µM] | 106% [100 µM] | 93.1% [100 µM] | 98.4% [100 µM] | 88.8% [100 µM] | 99.9% [100 µM] | 92.2% [100 µM] | 105% [100 µM] | 95.9% [100 µM] | 95.8% [100 µM] | 103% [100 µM]
O=C(N/N=C\c1ccc(Cl)cc1Cl)c1ccncc1 | 103% | 102% | 106% | 112% | 105% | 87.9% | 84.8% | 91% | 90.5% | 118% | 111% | 96.7% | 99.1% | 98.9% | 118% | 98.7% | 103% | 105% | 104% | 100%
CCNc1ccc2ccccc2c1N=Nc1ccc(N=Nc2ccccc2)cc1 | 99.4% | 83.6% | 101% | 102% | 84.7% | 98.1% | 90.2% | 102% | 108% | 100% | 121% | 125% | 128% | 93.4% | 118% | 117% | 107% | 104% | 123% | 104%
OCC1CCC(O)C(CO)N1 (stereo not given) | 110% | 104% | 113% | 101% | 107% | 119% | 103% | 94.2% | 109% | 95% | 113% | 116% | 106% | 106% | 107% | 106% | 91% | 87.9% | 110% | 96.5%
CCOS(=O)(=O)c1ccc([N+](=O)[O-])cc1 | 101% | 101% | 102% | 100% | 107% | 99.4% | 94.3% | 86.1% | 107% | 109% | 108% | 99.2% | 113% | 106% | 120% | 103% | 101% | 102% | 94.5% | 105%
CCCCCCCCCCCCCCCCCCSC(=N)N | 63.5% | 84.1% | 88% | 81.6% | 52.7% | 11.1% | 90.1% | 80.6% | 61.9% | 3.95% (active) | 59.2% | 40.4% | 82.8% | 29.5% | 71.5% | 60.8% | 80.9% | 86.6% | 80.5% | 60%
COC1C(=O)CCC2(CO2)C1(O)C1(C)OC1CCC(C)C (stereo not given) | 69.5% | 85.2% | 76.8% | 71.5% | 20.5% | 67.5% | 62.8% | 56.2% | 81.2% | 65.9% | 48.7% | 47.6% | 103% | 107% | 69.5% | 74.6% | 72.9% | 88% | 39.9% | 56.5%
OCc1cccnc1 | 100% | 103% | 106% | 99.8% | 103% | 98.4% | 108% | 92.2% | 107% | 107% | 111% | 117% | 121% | 103% | 112% | 97.7% | 99% | 95.3% | 91.2% | 98.2%
CC1(C)OC(=O)CC1=O | 98.6% | 76.1% | 108% | 97.9% | 104% | 81.2% | 86.4% | 69% | 98.4% | 99.6% | 109% | 92.2% | 105% | 104% | 103% | 103% | 106% | 102% | 89.4% | 93.9%
CC(C)c1ccc(C(=O)OCCCl)cc1 | 94% | 106% | 92.7% | 82.2% | 105% | 163% | 97.2% | 97.9% | 95.2% | 110% | 117% | 103% | 89.9% | 105% | 41.8% | 112% | 83.8% | 104% | 95.3% | 93.6%
Cc1ccccc1NC(=O)Oc1ccc(Cl)cc1C(=O)c1ccccc1 | 95.1% | 92.5% | 99.1% | 88.1% | 104% | 83.9% | 88.4% | 91% | 102% | 109% | 87.4% | 96.1% | 105% | 85.1% | 82% | 72.7% | 107% | 87.3% | 102% | 103%
C=CCC(OC(C)=O)c1ccc(OC)c(OC)c1 (stereo not given) | 109% | 119% | 105% | 110% | 106% | 108% | 92.1% | 104% | 115% | 113% | 121% | 116% | 124% | 128% | 124% | 97.8% | 101% | 108% | 103% | 108%
Nc1ccc2c(c1)Cc1cc(N)c(N)cc1-2 | 86.2% | 95.4% | 92% | 95% | 95.9% | 101% | 74.6% | 77.9% | 107% | 103% | 108% | 97.3% | 95.8% | 84% | 97.3% | 104% | 106% | 109% | 81% | 102%
O=C(c1ccccc1)c1ccc(-c2ccc(O)cc2)cc1 | 66.1% | 89.3% | 37.8% | 43% | 43.8% | 71.7% | 25.8% | 38.6% | 72.8% | 142% | 69.8% | 90.2% | 84% | 55.4% | -4.28% (active) | 67.4% | 29.6% | 79.5% | 25.3% | 25.8%
